Compound activity (PubChem)
This is a sample that favours compounds with a hit; in the whole collection about 3.3% have one here.
MazEF act: activators of E. coli MazEF toxin-antitoxin RNase, primary screen, biochemical, fluorescence, uHTS; activation, % at 20 µM; FAM/BHQ RNA-DNA oligo cleavage fluorescence, 5 h; 350,000 compounds, 0.32% hits; AID 504720, 2011; Endoribonuclease toxin MazF (Escherichia coli (strain K12)), P0AE70; in the data active = activation above about 50%
Target sequence (P0AE70 whole entry, looked up): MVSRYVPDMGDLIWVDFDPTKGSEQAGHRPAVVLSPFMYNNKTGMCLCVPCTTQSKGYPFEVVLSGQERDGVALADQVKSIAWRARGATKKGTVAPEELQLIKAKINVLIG
Anthrax LF inh2: Bacillus anthracis LF protease inhibitors, primary screen, biochemical, multiplex microsphere, MLPCN library | Lethal factor (Bacillus anthracis), P15917 | multiplex microsphere protease cleavage assay | inhibition, % at 10 µM | 360,000 compounds, 0.12% hits | AID 588501, 2011; note: plate controls were buffer without enzyme for full effect and enzyme alone for no effect
BoNT F protease: BoNT/F light chain protease inhibitors, primary screen, biochemical, flow cytometry, MLPCN library; inhibition, % at 10 µM; AID 588497, 2011; Botulinum neurotoxin type F light chain protease (Clostridium botulinum); 360,000 compounds, 0.22% hits; Multiplex microsphere protease cleavage assay; in the data active = inhibition above about 35%, passing the limit was not always enough; inconclusive = no clear call, values can overlap the other calls; note: plate controls were buffer without enzyme for full effect and enzyme alone for no effect
PriA SSB inh: inhibitors of Klebsiella pneumoniae PriA binding to SSB C-terminal tail, primary screen, biochemical, AlphaScreen | AlphaScreen SSBct-PriA binding, biotinylated peptide | PriA–SSB C-terminal tail interaction (Klebsiella pneumoniae) | 430,000 compounds, 0.6% hits | inhibition, % at 33 µM; in the data active = inhibition mostly above about 37%, no sharp cut-off; inactive = mostly below about 20%;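 note: plate controls were negative control peptide for no effect and reference peptide for full effect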
BoNT-A LC inh2: BoNT/A light chain protease inhibitors, primary screen, biochemical, flow cytometry, MLPCN library. Botulinum neurotoxin type A light chain protease (Clostridium botulinum A str. ATCC 3502). multiplex microsphere protease substrate cleavage. inhibition, % at 10 µM. 360,000 compounds, 0.17% hits; note: plate controls were buffer without enzyme for full effect and enzyme alone for no effect
Autofluor counter: compound fluorescence in toxin protease inhibitor counterscreen. compound autofluorescence counterscreen, microsphere flow cytometry; hits give high values. fluorescence intensity (no concentration beside the values). 360,000 compounds, 3.1% hits; in the data active = fluorescence intensity above about 16000; inconclusive = no clear call, values can overlap the other calls
The depositor's hits bear a star. Cut-off read from the data, not from the text of the source, unless noted: active = inhibition above about 30%; inconclusive = no clear call, values can overlap the other calls; inactive = below that.

What do the screens show for `Cc1n(CC(O)COCc2ccccc2)c2ccccc2[n+]1C` (centres undefined)?
MazEF act: -1; Anthrax LF inh2: -2; BoNT F protease: -1; PriA SSB inh: -17; BoNT-A LC inh2: -2; Autofluor counter: 23714*

What do the screens show for `O=C(CN1CCSCC1)N/N=C/c1ccccc1F`?
MazEF act: 2; Anthrax LF inh2: 0; BoNT F protease: -2; BoNT-A LC inh2: 0; Autofluor counter: 23296*

What do the screens show for `O=C(NCCCc1ccccc1)Nc1cnc2ccnn2c1`?
PriA SSB inh: -1

How did COc1cc(C=NNC(=O)c2cccnc2)ccc1OC(=O)c1ccco1 do in these assays?
PriA SSB inh: -13

How did Cc1ncn(CC(=O)NCCn2nc(-c3cccs3)n(C3CC3)c2=O)c(=O)c1C do in these assays?
PriA SSB inh: -18

How did Oc1ccc(N=Cc2ccc(-c3cccs3)s2)cc1 do in these assays?
MazEF act: 12; Anthrax LF inh2: -1; BoNT F protease: -2; PriA SSB inh: 33; BoNT-A LC inh2: 1; Autofluor counter: 16163*

How did CCC(=NCc1ccccc1)c1c(C(F)(F)F)[nH]n(-c2nc3ccccc3s2)c1=O do in these assays?
MazEF act: 6; Anthrax LF inh2: -4; BoNT F protease: -2; PriA SSB inh: -2; BoNT-A LC inh2: -2; Autofluor counter: 16663*

What do the screens show for `COc1cc(C(=O)Nc2ccc(Nc3ccccc3)cc2)cc(OC)c1OC`?
MazEF act: 8; Anthrax LF inh2: -15; BoNT F protease: -13; PriA SSB inh: 43*; BoNT-A LC inh2: -1; Autofluor counter: 3409

What do the screens show for `O=C(NC1CCC(Oc2ncc(F)cn2)CC1)[C@@H]1CC=CCC1` (some centres undefined)?
PriA SSB inh: -6

How did CN(C)CCCN(C(=O)COc1ccccc1)c1nc2cc3c(cc2s1)OCCO3 do in these assays?
MazEF act: 18; Anthrax LF inh2: -2; BoNT F protease: -1; PriA SSB inh: 5; BoNT-A LC inh2: 1; Autofluor counter: 5150

How did Cc1ccc(CSc2nnc(-c3ccccn3)n2C)cc1 do in these assays?
MazEF act: -4; Anthrax LF inh2: 3; BoNT F protease: -9; PriA SSB inh: -13; BoNT-A LC inh2: -1; Autofluor counter: 5575

What do the screens show for `O=C(NCCCCCCNC(=O)C1CCCC1)C1CCCC1`?
MazEF act: 5; Anthrax LF inh2: -3; BoNT F protease: 0; PriA SSB inh: -25; BoNT-A LC inh2: inconclusive; Autofluor counter: 21472*

What do the screens show for `COC(=O)COn1c(-n2nc(C)cc2C)nc2ccccc2c1=O`?
MazEF act: -6; Anthrax LF inh2: -5; BoNT F protease: -2; PriA SSB inh: -15; BoNT-A LC inh2: -1; Autofluor counter: 22312*

What do the screens show for `CCCc1nc2c(C)ccc(C)c2c(N)c1CC`?
MazEF act: 4; Anthrax LF inh2: -7; BoNT F protease: 1; PriA SSB inh: -7; BoNT-A LC inh2: inconclusive; Autofluor counter: 22777*

Results for Cc1cn2c(-c3cccnc3)nnc2s1 ?
MazEF act: 3; Anthrax LF inh2: -18; BoNT F protease: 6; PriA SSB inh: -13; BoNT-A LC inh2: 6; Autofluor counter: 19239*

What do the screens show for `O=C(CSc1ncccn1)N1CCN(c2ccccc2)CC1`?
PriA SSB inh: -1

Results for COc1ccc(C)cc1NC(=O)COc1cc(C)c(Cl)c(C)c1 ?
PriA SSB inh: -8

Results for COC(=O)c1ccc(C)c(NC(=O)CCSc2ccc(C)cc2)c1 ?
MazEF act: 1; Anthrax LF inh2: 1; BoNT F protease: 6; PriA SSB inh: 2; BoNT-A LC inh2: 1; Autofluor counter: 2784

What do the screens show for `CCCN1CCCc2cc(CCNS(=O)(=O)c3cc(CC)ccc3OC)ccc21`?
PriA SSB inh: 66*

Results for CC(C)(C)NC(=O)NC(=O)COC(=O)CCCc1c[nH]c2ccccc12 ?
MazEF act: -5; Anthrax LF inh2: -3; BoNT F protease: -9; PriA SSB inh: 13; BoNT-A LC inh2: -3; Autofluor counter: 24864*

Results for CN(C(=O)NC1CCCCC1)c1ccccc1 ?
MazEF act: 7; Anthrax LF inh2: 1; BoNT F protease: -3; PriA SSB inh: -1; BoNT-A LC inh2: -1; Autofluor counter: 3546

How did CCOC(=O)c1ccc(NC(=O)Cn2c(=O)n(Cc3ccccc3)c(=O)c3nn(CC)cc32)cc1 do in these assays?
PriA SSB inh: -1

Results for CCOC(=O)Cc1nnc(NC(=O)c2ncn[nH]2)s1 ?
MazEF act: -8; Anthrax LF inh2: -8; BoNT F protease: -2; PriA SSB inh: 0; BoNT-A LC inh2: -2; Autofluor counter: 23312*

What do the screens show for `O=C(NCCCn1ccnc1)c1ccc(-n2cccn2)nn1`?
PriA SSB inh: -8

Results for Nc1nc(SCCN2C(=O)c3ccccc3C2=O)n[nH]1 ?
MazEF act: 1; Anthrax LF inh2: -11; BoNT F protease: 5; PriA SSB inh: 3; BoNT-A LC inh2: inconclusive; Autofluor counter: 18492*

How did COc1ccc(-[n+]2c(C)cc(/C=C3\Sc4ccccc4N3C)cc2C)cc1 do in these assays?
Anthrax LF inh2: 20; BoNT F protease: -40; BoNT-A LC inh2: 68*; Autofluor counter: 4610

Results for Cc1ccc(C2=N/C(=C\c3cccs3)C(=O)N2Nc2ccccc2)cc1 ?
MazEF act: -5; Anthrax LF inh2: 64*; BoNT F protease: 51*; PriA SSB inh: 5; BoNT-A LC inh2: 120*; Autofluor counter: 2321

What do the screens show for `COc1cc(/C=C\C(=O)NCCn2ncc3c(=O)n(Cc4cccc(C)c4)cnc32)cc(OC)c1OC`?
PriA SSB inh: -6

Results for COc1ccccc1NC(=O)CSc1nnc(-c2ccncc2)n1Cc1ccco1 ?
PriA SSB inh: 56*

Results for COc1ccccc1NC(=O)Nc1nnc(CC(=O)Nc2ccccc2C)s1 ?
MazEF act: -3; Anthrax LF inh2: 4; BoNT F protease: -3; PriA SSB inh: -12; BoNT-A LC inh2: 0; Autofluor counter: 4379

How did O=C(NC[C@@H](c1cccs1)N1CCc2ccccc21)C(=O)Nc1cc(F)ccc1F do in these assays?
PriA SSB inh: 8

Results for Clc1ccc(Cn2c(-c3cccnc3Cl)nc3ccccc32)cc1 ?
MazEF act: 4; Anthrax LF inh2: -3; BoNT F protease: 0; PriA SSB inh: -10; BoNT-A LC inh2: 1; Autofluor counter: 8232

How did Cc1ccc(-n2c3c(c(=O)[nH]c2=O)C(NS(=O)(=O)c2ccc(C)cc2)(C(F)(F)F)C(=O)N3)cc1 (centres undefined) do in these assays?
MazEF act: 1; Anthrax LF inh2: 0; BoNT F protease: 3; PriA SSB inh: 6; BoNT-A LC inh2: 0; Autofluor counter: 11450
